Sampled rows, rich in hits. Any-hit rate of the full collection: about 0.5%.
E coli growth-1: reduces bacterial viability in AddAB counter-screen | E. coli V3065 growth, OD600 absorbance, 18 h | inhibition, % at 11.9 µM | actives 0.27% (n = 330,000);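 active means inhibition above the campaign's mean inhibition across all tested compounds plus 3 SD, cut at about 9.9% in these data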;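 further: uninfected addAB+ strain grown without phage in ampicillin broth; 0% = DMSO wells and 100% = ciprofloxacin 0.95 µg/ml wells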
phage Ecoli inh: E. coli growth loss with phage present | inhibition, % at 11.9 µM | actives 0.26% (n = 360,000) | AID 651602 | growth absorbance; in the data active means inhibition above about 11%
E coli growth-2: inhibitors of Escherichia coli growth. AID 1053175. OD600, 23 h; active compounds read low. OD600 absorbance (concentration not given with the values). actives 0.21% (n = 330,000);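 active means OD600 absorbance below the run mean of sample wells minus 3.6 SD, in any replicate, cut at about 0.56 in these data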
Tat export inh: E. coli Tat transport inhibition; E. coli MC4100 TorA-mCherry Tat export, fluorescence; inhibition, % at 10 µM; actives 0.036% (n = 340,000); AID 488895;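 active means mean replicate inhibition at least 50% and at least half of replicates individually reaching 50%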;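 further: exported cargo escapes ClpAP degradation while cytoplasmic cargo is degraded and loses fluorescence; 0% = median of neutral control wells and 100% = median of NaSCN control wells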
AddAB inh: less growth of phage-infected E. coli with AddAB; E. coli expressing H. pylori AddAB, absorbance growth; inhibition, % at 11.9 µM; actives 0.29% (n = 330,000); in the data active means inhibition above about 12%;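 further: 0% = vehicle wells of infected cells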
AddAB conf: confirmation screen: growth loss of phage-infected E. coli expressing H. pylori AddAB | AID 488942 | actives 64% (n = 880) | inhibition, % at 11.9 µM | shares compounds with AddAB inh | E. coli V3065 expressing H. pylori AddAB, T4 phage, OD; T4 phage with gene 2 nonsense mutations;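 active means mean inhibition above a set limit taken from the earlier primary screen, cut at about 13% in these data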;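 further: higher means less bacterial growth since AddAB block lets phage replicate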
RecBCD counter: counter-screen: growth loss of RecBCD+ E. coli with mutant T4 phage | shares compounds with AddAB inh | E. coli V66 + mutant T4 phage, OD growth | actives 73% (n = 880) | inhibition, % at 11.9 µM;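 active means mean inhibition above the mean of solvent-only control wells plus 3 SD, cut at about 4% in these data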;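 further: optical density read after an 18 h incubation at 37 °C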
Bact viability: counter-screen for AddAB inhibitors: inhibitors of bacterial viability; absorbance (AddAB counterscreen); AID 488956; inhibition, % at 11.9 µM; actives 35% (n = 880); shares compounds with AddAB inh; in the data active means inhibition above about 25%
RecBCD conf: confirmation: growth loss of phage-infected RecBCD+ E. coli (RecBCD inhibitor screen); shares compounds with phage Ecoli inh; E. coli V66 + T4 2- phage, growth OD; inhibition, % at 11.9 µM; actives 45% (n = 890); AID 651982;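 active means mean inhibition over triplicates exceeding the hit threshold derived in the original primary screen, cut at about 11% in these data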
Ecoli viability: bacterial viability inhibition counter-screen for RecBCD; shares compounds with phage Ecoli inh; E. coli viability, absorbance (OD) growth; inhibition, % at 11.9 µM; actives 29% (n = 890); AID 651983; in the data active means inhibition above about 20%;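 further: E. coli strain V66 grown with compound alone and no phage infection; 0% = bacteria with DMSO vehicle only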
AddAB phage OD: growth loss of phage-infected AddAB E. coli, RecBCD counter-screen | AID 651984 | shares compounds with phage Ecoli inh | actives 45% (n = 890) | inhibition, % at 11.9 µM | E. coli expressing H. pylori AddAB + T4 phage, OD growth; gene 2 mutant T4, recBCD-deleted host;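 active means mean inhibition above the solvent-only control wells' mean plus 3 SD, cut at about 22% in these data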;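 further: higher means less bacterial growth from phage killing when AddAB is blocked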
* = called active by the depositor; . = not tested or not shown; ! = not confirmed by another sample.

SMILES | E coli growth-1 | phage Ecoli inh | E coli growth-2 | Tat export inh | AddAB inh | others
O=C(Cn1cc(C(=O)c2ccccc2F)c2ccccc21)NCc1ccco1 | 2.5 | 0.0 | 0.655 | -3.9 | 1.7
CN(C)[C@@H]1C(=O)C(C(N)=O)=C(O)[C@@]2(O)C(=O)C3=C(O)c4c(O)cccc4[C@@](C)(O)C3C[C@@H]12 (stereo partly specified) | 100.0* | 101.5* | . | 147.1* | 94.3* | AddAB conf=101.2*;RecBCD counter=101.0*;Bact viability=101.5*;RecBCD conf=100.9*;Ecoli viability=102.1*;AddAB phage OD=101.2*
C[n+]1ccc(-c2cc[n+](C)cc2)cc1 | 10.3* | 21.5* | 0.663 | -5.1 | 12.1 | RecBCD conf=13.0*!;Ecoli viability=12.9;AddAB phage OD=21.3*
O=[N+]([O-])c1oc2ccc3ccccc3c2c1CCO | . | 99.6* | . | -7.9 | . | RecBCD conf=103.7*;Ecoli viability=105.0*;AddAB phage OD=103.3*
O=c1c2ccccc2nc(/C=C/c2ccc([N+](=O)[O-])o2)n1-c1ccc(O)cc1 | . | 11.6* | 0.67 | -3.7 | . | RecBCD conf=5.7;Ecoli viability=9.2;AddAB phage OD=39.8*
COC(=O)C1=C(c2ccc(Cl)c(C(F)(F)F)c2)CC2CCC1N2C(=O)N1CCC(O)(c2ccc(Cl)cc2)CC1 (stereo unspecified) | . | . | 0.699 | . | .
CC(C)CC(N(C)C)C1(c2ccc(Cl)cc2)CCC1 (stereo unspecified) | 27.5*! | 1.8 | 0.519*! | -5.6 | 37.3*! | AddAB conf=100.3*;RecBCD counter=3.3;Bact viability=67.4*
COC(=O)C1=COC(C)C2CN3CCC4(C(=O)Nc5ccccc54)C3CC12 (stereo unspecified) | -2.3 | 11.2* | 0.74 | 3.4 | 1.2 | RecBCD conf=-1.6;Ecoli viability=-0.4;AddAB phage OD=2.0
O=c1[nH]sc2cc(F)ccc12 | . | -1.2 | 0.49* | -19.8 | .
COC(=O)C1=C(c2ccc(F)cc2OCc2ccccc2)CC2CCC1N2C(=O)NCc1cccc(C(F)(F)F)c1 (stereo unspecified) | . | . | 0.728 | . | .
COC(=O)C1=C(c2cccc(C#N)c2)CC2CCC1N2C(=O)N1CCc2cc(OC)c(OC)cc2C1 (stereo unspecified) | . | . | 0.679 | . | .
CCc1nnc(NS(=O)(=O)c2ccc(N=Cc3c(O)n(-c4ccc(Cl)cc4)c(=O)[nH]c3=O)cc2)s1 | 8.4 | 12.5* | 0.607 | -7.9 | 9.1 | RecBCD conf=3.8;Ecoli viability=1.9;AddAB phage OD=19.6
c1ccc2c(c1)[nH]c1cnccc12 | 2.7 | 4.3 | 0.626 | 8.4 | 4.3
COc1cc2c3c(c1OC)Oc1ccc(cc1)C[C@H]1c4c(cc(OC)c(OC)c4Oc4ccc(cc4)C[C@@H]3N(C)CC2)CCN1C | 0.1 | 1.0 | . | 54.2* | 3.3
CN1C(=O)NC(=O)/C(=C\c2ccc([N+](=O)[O-])o2)C1=O | -3.7 | . | . | -0.5 | -1.7
CNS(=O)(=O)c1ccc(N=Cc2c(O)n(-c3ccc(C)cc3)c(=O)[nH]c2=O)cc1 | 1.0 | 0.1 | 0.698 | -7.2 | 1.3
CCCCCCCCCCCCCCCC[N+](C)(C)C | 1.6 | 0.7 | 0.0685* | 32.2 | -1.3
COC(=O)C1=C(c2ccc(S(C)(=O)=O)cc2)CC2CCC1N2C(=O)N1CCCCC1 (stereo unspecified) | . | . | 0.626 | . | .
CCCNC(=O)N1C2CCC1C(C(=O)OC)=C(c1cccc(OC)c1OC)C2 (stereo unspecified) | . | . | 0.708 | . | .
COC(=O)C1=C(c2cc3ccccc3s2)CC2CCC1N2C(=O)NCc1ccco1 (stereo unspecified) | . | . | 0.703 | . | .
N#CC1c2ccccc2-n2nncc2CN1Cc1cc(Cl)cc(Cl)c1 (stereo unspecified) | . | 3.7 | . | 56.3* | .
O=[N+]([O-])c1ccc(N2CCOCC2)c2c1no[n+]2[O-] | . | 16.8* | . | . | . | RecBCD conf=10.7;Ecoli viability=13.1;AddAB phage OD=97.8*
Cc1c2ccncc2c(C)c2c1[nH]c1ccccc12 | 13.9* | . | 0.418* | -9.7 | 13.3* | AddAB conf=9.1;RecBCD counter=-0.4;Bact viability=11.0
CN(C)[C@@H]1C(=O)C(C(N)=O)=C(O)[C@@]2(O)C(=O)C3=C(O)c4c(O)ccc(Cl)c4[C@@](C)(O)C3C[C@@H]12 (stereo partly specified) | . | 99.1* | . | 150.3* | . | RecBCD conf=101.2*;Ecoli viability=103.6*;AddAB phage OD=105.4*
OC1C2CCC1C(N1CCCCC1)CC2 (stereo unspecified) | . | . | 0.696 | . | .
SMILES | E coli growth-1 | phage Ecoli inh | E coli growth-2 | Tat export inh | AddAB inh | others
COC(=O)C1=C(c2cccc(OCc3ccccc3)c2)CC2CCC1N2C(=O)NCc1ccc(N(C)C)cc1 (stereo unspecified) | . | . | 0.683 | . | .
Cn1ncnc2c(=O)n(C)c(=O)nc1-2 | 45.1* | . | 0.048* | 128.5* | 46.8* | AddAB conf=73.0*;RecBCD counter=75.7*;Bact viability=78.8*
CN(C)[C@@H]1C(=O)C(C(N)=O)=C(O)[C@@]2(O)C(=O)C3=C(O)c4c(O)cccc4[C@@](C)(O)[C@H]3[C@H](O)[C@@H]12 | -1.0 | 3.0 | . | 6.1 | 0.6
COC(=O)C1=C(c2cccc(OCc3ccccc3)c2)CC2CCC1N2C(=O)NCCc1ccc(F)cc1 (stereo unspecified) | . | . | 0.699 | . | .
Cc1cccc(-n2c(/C=C/c3ccc([N+](=O)[O-])o3)nc3ccccc3c2=O)c1 | 3.1 | 2.5 | 0.653 | -3.9 | 4.8
CCCCCCC[n+]1ccc(-c2cc[n+](CCCCCCC)cc2)cc1 | 24.9* | 19.3* | 0.539 | -3.2 | 31.4* | AddAB conf=6.0;RecBCD counter=18.9*;Bact viability=10.0;RecBCD conf=8.7;Ecoli viability=12.8;AddAB phage OD=4.9
COC(=O)C1=C(c2ccccc2)CC2CCC1N2C (stereo unspecified) | . | . | 0.718 | . | .
c1ccc2c[n+](CCCCCCCCCC[n+]3ccc4ccccc4c3)ccc2c1 | . | 7.9 | . | . | .
Oc1cc(Cl)c(Cl)c(Cl)c1 | . | 2.7 | 0.068* | -13.2 | .
COc1cc2c3c(c1OC)Oc1ccc(cc1)CC1c4c(cc(OC)c(OC)c4Oc4ccc(cc4)CC3N(C)CC2)CCN1C (stereo unspecified) | . | . | 0.688 | . | .
CN(C)[C@@H]1C(=O)C(C(N)=O)=C(O)[C@@]2(O)C(=O)C3=C(O)c4c(O)cccc4[C@@](C)(O)[C@H]3C[C@@H]12 | -0.9 | . | . | . | -0.8
CC1CCCC(C)N1N=Cc1c[nH]c2ccc(Br)cc12 (stereo unspecified) | . | . | 0.629 | . | .
O=C(Cc1cccs1)N1CCC2(CC1)OCCO2 | 10.8* | 1.0 | 0.676 | -2.6 | 8.1
COC12C(COC(N)=O)C3=C(C(=O)C(C)=C(N)C3=O)N1CC1C2N1C (stereo unspecified) | 98.7* | 81.7* | 0.0535* | 80.4* | 94.2* | AddAB conf=97.5*;RecBCD counter=89.0*;Bact viability=98.7*;RecBCD conf=94.1*;Ecoli viability=94.2*;AddAB phage OD=96.3*
O=C(NN=CC1C(=O)NC(=S)N(c2ccccc2)C1=O)c1ccc(O)cc1 (stereo unspecified) | . | . | 0.705 | . | .
CN(C)[C@@H]1C(=O)C(C(N)=O)=C(O)[C@@]2(O)C(=O)C3=C(O)c4c(O)ccc(Cl)c4[C@@](C)(O)[C@H]3C[C@@H]12 | 80.6* | 91.4* | . | 162.7* | 78.8* | AddAB conf=98.7*;RecBCD counter=94.6*;Bact viability=99.2*;RecBCD conf=96.6*;Ecoli viability=102.4*;AddAB phage OD=99.8*
CN(C)C(=S)SSC(=S)N(C)C | -0.8 | 5.5 | 0.488* | 12.2 | -0.5
COC(=O)C1=C(c2ccc(OC)c(OC)c2)CC2CCC1N2C(=O)N1CCCCC1 (stereo unspecified) | . | . | 0.698 | . | .
Cc1cc2c(C(C)C)c(O)c(O)c(C=O)c2c(O)c1-c1c(C)cc2c(C(C)C)c(O)c(O)c(C=O)c2c1O | . | 15.0* | . | . | . | RecBCD conf=5.3;Ecoli viability=5.2;AddAB phage OD=7.0
